Compound activity as filed in PubChem BioAssay.
Pf Dd2 growth: qHTS Primary assay for Inhibitors of Plasmodium falciparum Dd2 growth in vitro; P. falciparum Dd2 growth, SYBR Green, 72 h; Potency, µM (series often up to 28.9 µM), for inactives: top-dose activity, negative = inhibition, actives largely listed as inhibitors; hit rate 4.3% among 120,000; active = well fitted inhibition curve with a large enough effect;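 note: plate controls were DMSO vehicle for no effect and reference drug for full effect; nearly all actives have a fitted effect of over 65% in size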
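Readout: SYBR Green fluorescence, 485 nm excitation, 535 nm emission, after ~16 h lysis at 37C. Before that, Dd2-infected red cells (2.5% hematocrit) grew 72 h with compound, 29 uM top final concentration.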
* = called active by the depositor; i = inactive; [ ] = dose if it differs, or a comment. The sample as a whole holds a higher share of hits than the screen did. Potency is the fitted concentration of half-maximal effect.

SMILES	Pf Dd2 growth
COc1c(F)cccc1CN1CCOc2cc([S+](N)(=O)[O-])ccc2C1	i
COCCn1ncc(N2CCCC(CC(=O)NCc3cccc(F)c3)C2)cc1=O (stereo not drawn)	4.7%
CC(C)NC(=O)c1nc(-c2cc(Cl)cc(Cl)c2)c2ccccn12	-14.4%
COc1ccc2[nH]c3c(c2c1)CCNC31CCN(C(=O)c2ccncc2)CC1	i
Cc1ccccc1NC(=O)Cn1c(=O)n(Cc2ccccc2)c(=O)c2c(C)c(C)sc21	18.4%
CCOC(=O)c1cnc2ccc(Br)cc2c1NCCN1CCOCC1	i
CCOc1ccc(CN2C(=O)c3ccccc3Sc3ccc(C(=O)NCc4ccc(C)cc4)cc32)cc1	12.6µM*
COCCCN1CC2(CCN(C(=O)C(=O)c3cccn3C)CC2)CC1=O	7.9%
C[S+](=O)([O-])N1CCC2(CC1)C(=O)NN=C2C1CC1	8.5%[44.1 µM]
Cc1cccc(C)c1NC(=O)CN1C(=O)C(c2ccccc2)=NC12CCCCC2	i
C=CCc1ccccc1OCCN(C)Cc1ncnn1CC	-12.7%
CN1CCN(c2ccc(-c3cc4c(ccn4C)c(C(=O)NCc4cccnc4)n3)cc2)CC1	6.31µM*
O=C(O)Cn1c(-c2cccs2)cc2cc(Cl)ccc21	-15.4%
C[S+](=O)([O-])c1ccc(-c2nc(C(=O)N3CCOCC3)n3ccccc23)cc1	18.4%
CCc1ccc(NC(=O)Cn2c(=O)c(CNc3ccccc3)cc3cc(OC)c(OC)cc32)cc1	i
O=C(C1CCC1)N1CC2CC(C1)[C@H]1CCCC(=O)N1C2 (stereo partly drawn)	5.6%
O=C(NCc1ccncc1)c1cn(C2CN(C(=O)C3CC3)C2)nn1	21.1%
Cc1ccc(CN2C(=O)COC[C@H]2C(=O)N2CCN(c3ccccc3F)CC2)cc1	-27.2%
COc1cccc(C(=O)N2CCC3(CC2)CC(O)CCO3)c1 (stereo not drawn)	-5.2%
Cc1ccc(-n2nc(C)c([C@@H]3C=C[C@@H](NS(=O)(=O)c4cccs4)C3)c2C)cc1Cl	11.2µM*
CCn1c(Cn2ccnc2)nnc1C1CCN(C(=O)C(C)(C)OC)CC1	-11.8%
CCN1CCCC2(Cc3ccccc3CN(C(=O)CCCC(=O)O)C2)C1 (stereo not drawn)	-9.4%
C[C@@H]1C(=O)O[C@H]2[C@H]1CC[C@@]1(C)Cc3sc(NC(=O)c4ccc(F)c(Cl)c4)nc3[C@@H](C)[C@H]21	11.2µM*
O=C1NCc2ccccc2CC12CCCN2C/C=C/c1ccccc1 (stereo not drawn)	-25.3%
COc1cccc(N2C(=O)NC(=NC3CCCCC3)C23CCN(C(=O)c2ccccc2)C3)c1 (stereo not drawn)	-27.8%
SMILES	Pf Dd2 growth
O=C(N[C@@H]1CN(Cc2ccccn2)CCC[C@H]1O)c1ccc(OCc2ccccc2)cc1	2.51µM*
O=C1CC(c2ccccc2)N(C(=O)C2CC2)CCCN(C(=O)C2CCCCC2)CCN1 (stereo not drawn)	-0.1%
COc1ccc(Cn2c3c(c(=O)n2Cc2ccccc2)CCN(C(=O)c2nc4ccccc4[nH]2)C3)cc1	-25.1%
CN(Cc1cccnc1)C(=O)[C@H]1CN(Cc2ccccc2)C[C@H]1C(=O)O	i
CN(C(=O)c1ccc(F)cc1)C1CCCc2ccccc21 (stereo not drawn)	i
O=C(c1cccnc1)N1CC2CC(C1)[C@H]1CCCC(=O)N1C2 (stereo partly drawn)	4.4%
CCOC(=O)c1c(C)sc(-c2c(-c3cccc(Cl)c3)[nH]c3c2c(=O)n(C)c(=O)n3C)c1O	146.3%
Cc1cccc(-n2c(-c3ccco3)nc3c(cnn3-c3ccc(F)cc3)c2=O)c1	i
O=C(C1CCN(S(=O)(=O)c2cccc3nonc23)CC1)N1CCN(c2ccccc2)CC1	i
Cc1cccc(CNC(=O)CN2CC(C)Sc3ccccc32)c1 (stereo not drawn)	-10.2%
Cc1cccc(C)c1NC(=O)Nc1csc2c1CCCC2	-15.7%
Cc1ccccc1NC(=O)c1ccc2nc(Cc3ccccc3)oc2c1	12.3%
COc1cc2nc(Nc3cccc(F)c3)nc(N)c2cc1OC	2.24µM*
CCOc1ccccc1CN1CCC2(CCN([S+](=O)([O-])c3ccc(C)cc3)CC2)Oc2ccccc21	3.98µM*
Cc1nnnn1CCC(=O)N1CCCC(c2nnc(Cn3ccnc3)n2C)C1 (stereo not drawn)	-0.6%
COc1ccc(Cl)cc1C(=O)NCc1nnc2c(-c3nc(C(C)C)no3)cccn12	1.78µM*
O=C(CCS(=O)(=O)c1cc2c3c(c1)CCN3C(=O)CC2)NCc1ccc(Cl)cc1	16.3%
NCC(=O)N1CCCC2(Cc3ccccc3CN2C(=O)Cc2cccc(Cl)c2)C1 (stereo not drawn)	12.6µM*
Cc1cccc(-c2nc(CCNC(=O)Cc3ccc(F)cc3)cs2)c1	i
CN1CCCCCCN(S(C)(=O)=O)[C@H]2CCC[C@H]2C1=O	12.4%
COc1ccc(NC(C)=O)cc1NC(=O)Cn1nc2c(cc1=O)CCCC2	-8.9%
COc1ccc(CC(=O)N2C[C@@H](CO)[C@H](c3ccncc3)C2)cc1	11.9%
Cc1cccc(S(=O)(=O)c2cn(C)c3cc(N4CCN(c5ccccc5)CC4)c(F)cc3c2=O)c1	40.8%
CN(C)C[C@H]1O[C@H](Cc2cc(CN(C)Cc3ccccc3)on2)CC[C@@H]1O	-18.5%[44.1 µM]
COc1ccc(OCC(=O)N2CCN(CCc3ccncc3)CC2)cc1	19.4%
SMILES	Pf Dd2 growth
CCOc1cc(=O)n2c(c1C(=O)Nc1ccc(C(N)=O)cc1)CCCC2	22.0%
O=C1NC2(CCN(CC3CC3)CC2)COc2ccccc21	-21.7%[44.1 µM]
c1cc(CN2CCNc3cc(-c4ccsc4)ncc3C2)ccn1	i
CCOC(=O)c1cc(-c2ccccc2)n(-c2cccc(C(=O)Nc3cccc(C)c3)c2)c1C	11.2µM*
CC(CNC(=O)c1noc(-c2ccc3c(c2)OCO3)n1)c1ccccc1 (stereo not drawn)	23.3%
Cc1c(C(=O)N2CCCC2)oc2c1-c1nn(CC(=O)NCc3cccc(F)c3)cc1CC2	-25.3%
Cc1ccc(C(=O)/C=C/c2cn(CC(O)CN3CCc4ccccc43)c3ccccc23)cc1 (stereo not drawn)	5.62µM*
CN1Cc2ccc(C(=O)Nc3ccc(OC(F)(F)F)cc3)cc2OCC1=O	-0.9%[44.1 µM]
COc1ccc(C(=O)N2CCN(Cc3cn(-c4ccccc4)nn3)CC2)cc1	i
COCCNC(=O)c1c(C)oc2c1CN(Cc1cccc(F)c1)CC2	5.01µM*
O=C(NCC1CCCO1)C1CCN(c2cc(C(F)(F)F)ncn2)CC1 (stereo not drawn)	-8.1%
Cc1c(CNCCCc2ccccc2)c(C(=O)O)c(C)n1Cc1cccc(Cl)c1	8.91µM*
CCN(CC)CCOC(=O)c1ccc(Nc2c3c(nc4ccccc24)CCC3)cc1	7.08µM*
O=C(c1nc(-c2cccnc2)c2ccccn12)N1CCN(c2ncccn2)CC1	-1.8%
C[S+](=O)([O-])N1Cc2ccccc2OC2(CCN(C(=O)CCc3ccc(O)cc3)CC2)C1	-4.7%
Cc1nnc(-c2cc(C(=O)NC3CCOCC3)ccn2)n1CCc1ccccc1	i
COCCN(CC1CC1)C(=O)c1ccc2nc(-c3ccc(F)cc3)cn2c1	-15.4%
CCOCCOC1CCN(C(=O)Nc2ccc(OC)cc2)CC1	i
O=C(NC1CCc2n[nH]c(=O)n2CC1)c1ccc2ccccc2n1 (stereo not drawn)	i
